Experimental data from ChEMBL document CHEMBL2218924, “A broad activity screen in support of a chemogenomic map for kinase signalling research and drug discovery” (Biochem J, 2013).

What was measured:
[1] = molecular target: T1, Serine/threonine-protein kinase 17A (Homo sapiens) (UniProt Q9UEE5); settings: at 10 µM
T1 sequence (whole entry): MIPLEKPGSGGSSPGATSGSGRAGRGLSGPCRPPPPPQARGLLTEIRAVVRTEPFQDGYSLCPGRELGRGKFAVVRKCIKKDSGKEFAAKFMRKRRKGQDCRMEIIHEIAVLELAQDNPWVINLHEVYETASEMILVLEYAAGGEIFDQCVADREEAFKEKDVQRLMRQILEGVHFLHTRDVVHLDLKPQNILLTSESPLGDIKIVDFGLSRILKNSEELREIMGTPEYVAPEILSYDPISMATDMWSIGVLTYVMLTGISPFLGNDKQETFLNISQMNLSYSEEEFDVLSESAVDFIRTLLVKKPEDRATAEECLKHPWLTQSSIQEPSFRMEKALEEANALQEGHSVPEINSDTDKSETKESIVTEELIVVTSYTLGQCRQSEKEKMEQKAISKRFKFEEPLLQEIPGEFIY

[2] = molecular target: T2, Dual specificity tyrosine-phosphorylation-regulated kinase 2 (Homo sapiens) (UniProt Q92630); settings: at 1 µM
T2 sequence (whole entry): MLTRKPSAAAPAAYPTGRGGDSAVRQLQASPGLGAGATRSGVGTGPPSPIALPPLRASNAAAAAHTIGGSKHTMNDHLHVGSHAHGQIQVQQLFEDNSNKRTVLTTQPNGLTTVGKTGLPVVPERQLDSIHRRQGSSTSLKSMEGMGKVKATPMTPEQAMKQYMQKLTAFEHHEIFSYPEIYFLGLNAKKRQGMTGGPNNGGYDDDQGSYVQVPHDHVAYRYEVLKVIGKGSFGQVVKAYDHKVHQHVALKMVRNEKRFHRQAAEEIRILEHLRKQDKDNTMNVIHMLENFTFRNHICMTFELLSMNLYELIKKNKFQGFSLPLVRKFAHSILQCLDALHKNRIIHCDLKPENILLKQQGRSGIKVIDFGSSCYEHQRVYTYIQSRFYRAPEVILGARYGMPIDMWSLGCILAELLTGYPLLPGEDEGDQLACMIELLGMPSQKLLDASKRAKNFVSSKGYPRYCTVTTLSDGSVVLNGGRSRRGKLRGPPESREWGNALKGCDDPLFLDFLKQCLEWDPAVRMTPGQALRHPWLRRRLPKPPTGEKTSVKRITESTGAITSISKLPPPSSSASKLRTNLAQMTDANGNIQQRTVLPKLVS

[3] = molecular target: T2, Dual specificity tyrosine-phosphorylation-regulated kinase 2 (Homo sapiens); settings: at 10 µM
[4] = molecular target: T3, Ephrin type-A receptor 3 (Homo sapiens) (UniProt P29320); settings: at 1 µM
T3 sequence (whole entry): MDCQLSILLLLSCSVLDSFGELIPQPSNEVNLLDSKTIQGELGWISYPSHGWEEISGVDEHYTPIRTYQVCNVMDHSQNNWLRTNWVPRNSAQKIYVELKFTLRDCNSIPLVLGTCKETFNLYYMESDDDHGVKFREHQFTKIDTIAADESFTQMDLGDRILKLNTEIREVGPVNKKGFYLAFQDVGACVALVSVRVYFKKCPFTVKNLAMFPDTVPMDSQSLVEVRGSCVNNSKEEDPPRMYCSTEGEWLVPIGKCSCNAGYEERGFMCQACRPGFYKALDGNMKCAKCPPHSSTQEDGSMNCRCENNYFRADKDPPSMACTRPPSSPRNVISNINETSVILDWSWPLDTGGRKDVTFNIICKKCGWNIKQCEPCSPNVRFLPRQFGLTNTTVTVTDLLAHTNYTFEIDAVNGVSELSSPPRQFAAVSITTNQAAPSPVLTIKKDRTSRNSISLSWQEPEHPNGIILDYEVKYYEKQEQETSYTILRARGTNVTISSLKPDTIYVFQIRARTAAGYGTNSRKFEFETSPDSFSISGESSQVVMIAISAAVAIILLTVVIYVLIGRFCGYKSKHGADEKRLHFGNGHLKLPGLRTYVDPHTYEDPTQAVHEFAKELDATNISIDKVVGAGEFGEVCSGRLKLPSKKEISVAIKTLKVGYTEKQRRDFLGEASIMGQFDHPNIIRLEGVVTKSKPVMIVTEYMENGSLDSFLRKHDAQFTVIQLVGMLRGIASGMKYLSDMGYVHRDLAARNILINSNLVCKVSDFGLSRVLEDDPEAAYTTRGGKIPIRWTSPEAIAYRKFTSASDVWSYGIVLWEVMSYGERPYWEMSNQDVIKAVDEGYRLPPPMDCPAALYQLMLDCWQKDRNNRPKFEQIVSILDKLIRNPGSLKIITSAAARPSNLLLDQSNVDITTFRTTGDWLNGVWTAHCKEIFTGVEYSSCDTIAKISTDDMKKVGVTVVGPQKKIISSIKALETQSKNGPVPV

[5] = molecular target: T4, Ephrin type-A receptor 1 (Homo sapiens) (UniProt P21709); settings: at 1 µM
T4 sequence (whole entry): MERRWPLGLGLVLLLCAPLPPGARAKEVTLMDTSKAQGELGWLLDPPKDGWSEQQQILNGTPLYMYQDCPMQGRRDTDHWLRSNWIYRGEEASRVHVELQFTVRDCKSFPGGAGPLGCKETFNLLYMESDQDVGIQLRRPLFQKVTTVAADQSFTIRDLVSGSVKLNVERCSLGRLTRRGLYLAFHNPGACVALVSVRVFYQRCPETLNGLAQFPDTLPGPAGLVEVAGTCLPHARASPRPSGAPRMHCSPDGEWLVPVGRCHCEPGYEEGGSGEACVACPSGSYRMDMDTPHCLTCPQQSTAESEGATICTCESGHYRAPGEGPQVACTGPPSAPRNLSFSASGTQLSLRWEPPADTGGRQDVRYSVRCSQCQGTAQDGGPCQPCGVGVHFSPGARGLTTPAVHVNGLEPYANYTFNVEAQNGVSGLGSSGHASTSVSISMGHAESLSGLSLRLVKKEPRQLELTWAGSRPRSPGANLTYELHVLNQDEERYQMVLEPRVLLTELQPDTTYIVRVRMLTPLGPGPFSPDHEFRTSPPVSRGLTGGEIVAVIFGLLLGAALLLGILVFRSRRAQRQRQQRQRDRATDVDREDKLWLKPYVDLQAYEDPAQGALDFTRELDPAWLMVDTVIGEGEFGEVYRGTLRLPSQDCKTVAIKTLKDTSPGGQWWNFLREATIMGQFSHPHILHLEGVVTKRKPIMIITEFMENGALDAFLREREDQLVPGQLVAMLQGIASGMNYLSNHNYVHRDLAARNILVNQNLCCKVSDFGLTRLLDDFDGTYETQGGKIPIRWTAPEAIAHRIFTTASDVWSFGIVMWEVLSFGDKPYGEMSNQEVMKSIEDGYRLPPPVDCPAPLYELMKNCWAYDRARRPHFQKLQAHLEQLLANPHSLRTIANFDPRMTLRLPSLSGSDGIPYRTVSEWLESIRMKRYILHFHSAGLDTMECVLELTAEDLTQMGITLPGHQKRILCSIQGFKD

[6] = molecular target: T4, Ephrin type-A receptor 1 (Homo sapiens); settings: at 10 µM
[7] = molecular target: Ephrin type-A receptor 2 (Homo sapiens) (UniProt P29317); settings: at 1 µM
[8] = molecular target: Ephrin type-A receptor 2 (Homo sapiens) (UniProt P29317); settings: at 10 µM

Chain of Ephrin type-A receptor 2 (Homo sapiens) (P29317 whole entry): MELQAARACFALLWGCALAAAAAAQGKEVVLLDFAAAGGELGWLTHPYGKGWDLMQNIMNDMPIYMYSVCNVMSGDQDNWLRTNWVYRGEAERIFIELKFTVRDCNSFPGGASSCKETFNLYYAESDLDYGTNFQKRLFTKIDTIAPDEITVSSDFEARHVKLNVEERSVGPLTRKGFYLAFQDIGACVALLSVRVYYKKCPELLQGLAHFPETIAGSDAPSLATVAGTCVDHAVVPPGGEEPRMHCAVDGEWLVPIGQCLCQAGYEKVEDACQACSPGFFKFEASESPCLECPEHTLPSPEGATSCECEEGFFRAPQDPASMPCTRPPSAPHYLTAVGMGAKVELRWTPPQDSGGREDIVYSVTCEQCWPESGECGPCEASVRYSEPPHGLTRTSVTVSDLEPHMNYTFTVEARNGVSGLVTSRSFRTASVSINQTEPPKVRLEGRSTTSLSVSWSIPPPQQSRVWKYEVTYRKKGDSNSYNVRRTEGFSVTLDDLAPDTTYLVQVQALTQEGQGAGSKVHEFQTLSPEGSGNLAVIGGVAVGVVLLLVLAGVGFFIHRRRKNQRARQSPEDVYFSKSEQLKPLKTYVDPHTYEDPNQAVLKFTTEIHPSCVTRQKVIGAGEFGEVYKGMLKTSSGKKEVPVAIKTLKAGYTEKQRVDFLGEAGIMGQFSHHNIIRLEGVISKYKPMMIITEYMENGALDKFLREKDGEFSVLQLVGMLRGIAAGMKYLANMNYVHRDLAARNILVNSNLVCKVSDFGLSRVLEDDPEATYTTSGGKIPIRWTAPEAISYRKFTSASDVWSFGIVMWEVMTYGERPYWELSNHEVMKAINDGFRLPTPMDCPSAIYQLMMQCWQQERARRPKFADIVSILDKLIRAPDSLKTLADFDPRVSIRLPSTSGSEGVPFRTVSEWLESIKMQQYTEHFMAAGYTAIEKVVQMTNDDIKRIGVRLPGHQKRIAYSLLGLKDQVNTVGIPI

Row | Structure (SMILES) | residual activity [1] [%] | residual activity [2] [%] | residual activity [3] [%] | residual activity [4] [%] | residual activity [5] [%] | residual activity [6] [%] | residual activity [7] [%] | residual activity [8] [%]
1 | N#CCCc1ccc2c(c1)-c1[nH]c3ccc([N+](=O)[O-])cc3c1CC(=O)N2 | 3 | 28 | 12 | 77 |  |  |  | 
2 | Nc1cccc(-c2cc3c(Oc4cccc(O)c4)ncnc3[nH]2)c1 | 32 | 89 | 62 | 4 | 2 | -1 | 30 | 2
3 | CN(C)CCCn1cc(C2=C(c3c[nH]c4ccccc34)C(=O)NC2=O)c2ccccc21 | 46 |  |  | 109 |  | 37 | 102 | 68
4 | Nc1n[nH]c2nnc(-c3c(-c4ccccc4)nn4ccccc34)cc12 | 117 | 94 | 88 | 94 | 96 | 66 | 91 | 95
5 | Cc1cc2ncc(-c3ccccc3)nc2cc1C | 95 | 85 | 105 | 103 | 96 | 105 | 109 | 97
6 | CCN(CC)C(=O)c1ccc(Nc2nc(OCC3CCCCC3)c3nc[nH]c3n2)cc1 | 4 |  |  |  | 60 | 8 | 77 | 42
7 | N#CC(C#N)=C(N)/C(C#N)=C/c1ccc(O)cc1 |  | 85 | 93 |  |  |  |  | 
8 | O=Nc1c(-c2c(O)[nH]c3ccccc23)[nH]c2ccccc12 | 4 | 79 | 20 | 58 | 55 | 61 | 61 | 16
9 | O=c1c2ccccc2[nH]c(=S)n1CCN1CCC(=C(c2ccc(F)cc2)c2ccc(F)cc2)CC1 | 90 | 102 | 96 | 109 | 95 | 89 | 116 | 100
10 | O=C1Nc2ccccc2/C1=C1/Nc2ccccc2/C1=N\OCCC(O)CO (centres undefined) | 3 | 70 | 52 | 41 | 43 | 42 | 54 | 14
